# Screening data (PubChem BioAssay)
# An excerpt weighted towards active compounds, which were near 7.9% of everything screened.
# KB-V1 cytotox – KB-V1 MDR subline cytotoxicity | AID 1347076 | Potency, µM (highest dose often 46.1 µM), most hits filed as cytotoxic | 400,000 tested, 3.4% active | KB-V1 MDR cells viability, CellTiter-Glo, 72 h; further: on the % scale 0 is the no-effect control and ±100 the full control effect; nearly all actives have a fitted effect of over 60% in size
#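 Drug-selected KB-V1 cells, grown in DMEM lacking phenol red with 10% FBS, receive compound titrations; after three days at 37 degrees C, surviving cell ATP is quantified by CellTiter-Glo luminescence and responses normalized and curve-fitted.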
# KB-3-1 tox – kills parental KB-3-1 adenocarcinoma cells | AID 1347075 | 400,000 tested, 1.4% active | Potency, µM (series often up to 46.1 µM), hits mostly cytotoxic | KB-3-1 viability, CellTiter-Glo ATP luminescence, 72 h; further: on the % scale 0 is the no-effect control and ±100 the full control effect; nearly all actives have a fitted effect of over 60% in size
#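 Viability of parental KB-3-1 cells, measured by CellTiter-Glo luminescence, followed a 72 h incubation at 37 °C with pinned compounds in phenol-red-free DMEM containing 10% FBS.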
# HT1080NT lethal – kills 2HG-producing HT-1080-NT fibrosarcoma cells; HT-1080-NT fibrosarcoma viability, CellTiter-Glo ATP luminescence, 48 h; Potency, µM (top dose mostly 46.1 µM), without a hit: at the highest dose activity, negative = less viability, most hits filed as cytotoxic; 360,000 tested, 1.6% active; AID 686970;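 further: NT is the 2HG producing partner of a matched IDH1 knockdown line; 0% = DMSO-treated cells and -100% = media-only wells without cells; nearly all actives have a fitted effect of over 55% in size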
#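 Viability of the 2HG-overproducing fibrosarcoma line after 48 hours of compound exposure at 37 degrees C was determined by luminescence with CellTiter-Glo, and concentration-effect curves were then fitted and categorized.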
# MCF10A rereplic – inducers of DNA re-replication in MCF 10A breast cells. Potency, µM (highest dose often 46.1 µM), inactives show at the highest dose activity, positive = re-replication, usual class: activators. MCF 10A DNA re-replication, Hoechst nuclear intensity, 48 h. AID 624296. 350,000 tested, 2.9% active; further: % of control where 0% means no effect; nearly all actives have a fitted effect of over 50% in size
# SW480 rereplic – induces DNA re-replication in SW480 colon adenocarcinoma cells; SW480 DNA re-replication, Hoechst DNA content imaging, 48 h; Potency, µM (highest dose often 46.1 µM), for inactives: at the highest dose re-replication activation, most hits filed as activators; 340,000 tested, 1.8% active; AID 624297; further: % of control where 0% means no effect; nearly all actives have a fitted effect of over 55% in size
#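 Image-based read-out: total Hoechst fluorescence of nuclei (405 nm excitation, 500-530 nm emission), with hits raising the fraction of high-intensity nuclei. SW480 colon cells incubated 48 hr with compounds at 37 C.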
# HT1080 IDH1KD tx – toxicity to HT-1080 IDH1 knockdown cells (counter line). HT-1080 IDH1 knockdown viability, ATP luminescence, 48 h. Potency, µM (titrated, usually from 46.1 µM), inactives show top-dose activity, negative = toxicity, most hits filed as cytotoxic. 360,000 tested, 2% active;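 further: 0% = DMSO wells and -100% = cell-free medium wells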
#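 After a 2 h attachment period, IDH1KD HT-1080 cells took pin-transferred compound for 48 h at 37 °C; ATP-based luminescence after 10 min room-temperature reagent incubation reported viability.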
# Active calls of the source: *; i = inactive; ? = inconclusive; . = not tested or not shown; [ ] = another dose, or the depositor's remark. The call rests on the fitted dose curve; in most records, active means well fitted curve in the direction sought with a large enough effect; inconclusive means small, poorly fitted or top-dose-only effect, or another doubt; inactive means no such curve, though single readings can be large; an effect the other way counts as inactive or inconclusive. Potency means the concentration at half of the fitted maximal effect.
SMILES,KB-V1 cytotox,KB-3-1 tox,HT1080NT lethal,MCF10A rereplic,SW480 rereplic,HT1080 IDH1KD tx
O=C1Nc2ccccc2N(C(=O)c2ccc3ccccc3c2)C1c1nc2ccccc2[nH]1 (configuration not stated),16µM*,?,?,.,.,?
Cc1ccc(Sc2ccc(/C=N/O)cc2[N+](=O)[O-])cc1,i,i,?,21µM*,?,?
COc1ccccc1C1CCN(C(=O)c2ccc(Cl)cc2)CC1,i,i,4%,4%,-5%,6%
OC(c1ccc2ccccc2c1)c1ncc(-c2cccc3ccccc23)[nH]1 (configuration not stated),?,?,18µM*,.,.,26µM*
CCN(CC)CCNC(=O)/C(=C/c1cn(CC)c2ccccc12)NC(=O)c1cc(OC)c(OC)c(OC)c1,i,i,-13%,0.65µM*,-21%,0%
CSC(SC)=C(C#N)C(=O)c1ccccc1,?,i,?,23µM*,?,21µM*
COc1ccc(NCc2cc3cc4c(cc3n(CC(=O)Nc3ccc(C)cc3)c2=O)OCO4)cc1,i,i,.,.,.,.
CSc1nc2sc3c(c2c(=O)n1CC(C)C)CC(C)(C)OC3,?,i,5%,-2%,-11%,16%
Nc1ccc(-c2cc3ccccc3oc2=O)cc1,i,i,6%,6%,0%,24%
COc1ccccc1N1CCN(C(c2ccc(Cl)cc2)c2nnnn2C(C)(C)C)CC1 (configuration not stated),18µM*,?,-25%,-13%,16%,-27%
CC(=O)NC(Cc1ccccc1)C(=O)N1CCN(C(=S)NCC(C)C)CC1 (configuration not stated),i,i,18%,-4%,-14%,7%
CC1(C)CC(=O)C(C=Nc2ccc(O)cc2)=C(O)C1,i,i,?,-1%,-8%,-2%[9.24 µM]
O=C(Oc1ccccc1/C=C\C(=O)c1cc2ccccc2o1)c1cccc(F)c1,?,i,?,18µM*,?,-29%
O=C(OCC(=O)c1c[nH]c2ccccc12)c1ccc([N+](=O)[O-])s1,?,i,-2%,-12%,21µM*,-13%
CCOC(=O)C(=O)NNc1cccc(C)c1C,i,i,-3%,8.2µM*,-78%,-4%
CN1CCN(c2ccccc2NC(=O)c2ccc([N+](=O)[O-])o2)CC1,.,.,1%,15µM*,2.3µM*,-6%
O=C(NCCc1ccccc1)c1cc2sccc2n1Cc1ccccc1,i,i,-4%,-3%,3%[9.22 µM],-4%
C=C[C@@H]1c2cc(C)ccc2N(S(=O)(=O)c2ccc(C)cc2)[C@H](c2ccc(C(C)(F)F)cc2)C1(C#N)C#N,i,i,.,.,.,.
CN(C)CCCNC(=O)/C(=C/c1ccc(-c2ccc([N+](=O)[O-])cc2)o1)NC(=O)c1ccccc1,i,i,-20%,?,?,-9%
CCCCc1ccc(S(=O)(=O)NCCCN2CCCC2=O)cc1,i,i,-19%,8%,-9%,5%
CCOC(=O)Nc1ccc2c3c(cccc13)-c1ccccc1-2,?,?,?,?,6.5µM*,?
CCc1ccc(Nc2nnc(SCC(=O)Nc3cccnc3Cl)s2)cc1,16µM*,i,-2%,1%,6%,0%
COc1ccc(CCNc2cc(C)nc3c(-c4ccccc4)cnn23)cc1OC,i,i,-20%,?,6%,?
CCOC(=O)c1cc(S(=O)(=O)N2CCN(c3ccccc3)CC2)[nH]n1,i,i,.,.,.,.
CCOc1ccc(CNC(=O)c2cc3ccccn3n2)cc1OC,i,i,.,.,.,.
SMILES,KB-V1 cytotox,KB-3-1 tox,HT1080NT lethal,MCF10A rereplic,SW480 rereplic,HT1080 IDH1KD tx
C/C=C/c1cc(CN2CCN(c3ccccc3)CC2)c(O)c(OC)c1,i,?,?,?,11%,-24%
CCCN(CC(=O)Nc1ccc(F)c(F)c1F)C(=O)c1ccc(N2CCCC2=O)cc1,i,i,4%,2%,-5%,10%
CC1(C)CC(=O)C(C=Nc2ccc(N)cc2)=C(O)C1,i,i,0%,0.65µM*,?,-4%
CCSc1nccc(-c2nn(-c3ccc(C)cc3)ccc2=O)n1,2.6µM*,2.1µM*,10µM*,5.2µM*,7.3µM*,9.2µM*
O=c1[nH]c(-c2cccnc2)nc2sc(-c3ccccc3)cc12,2.9µM*,?,?,1.3µM*,3.7µM*,4.6µM*
CC1(C)Cc2c(C#N)c(OCC(=O)c3ccc(Cl)cc3)nc(-c3ccco3)c2CO1,i,i,4%,2%,-2%,7%
CN(C1CCCCC1)S(=O)(=O)c1ccc(S(=O)(=O)N2CCCC2)cc1,?,i,-20%,-2%,1%,5%[9.24 µM]
O=C(NC1=C(NC2CCS(=O)(=O)C2)C(=O)c2ccccc2C1=O)c1ccccc1 (configuration not stated),?,?,15µM*,?,?,18µM*
CC(/C=C/c1ccco1)=N\NC(=O)C(O)c1ccccc1 (configuration not stated),i,i,-9%,23µM*,0%,-8%
COC(=O)[C@@]12C[C@@H](CC(=O)NCC34CC5CC(CC(C5)C3)C4)C(=O)N(Cc3ccccc3)C1=CCC(C)(C)C2,23µM*,?,?,.,.,?
O=C(N/N=C/c1c[nH]c2ccccc12)c1[nH]c2ccc(Br)cc2c1-c1ccccc1,?,1.6µM*,7.3µM*,?,8.2µM*,6.5µM*
COc1ccc(NC(=O)CSc2nc3ccc(Nc4nc(N5CCOCC5)nc(N5CCOCC5)n4)cc3s2)cc1,i,i,2%,2.1µM*,13%,2%
CCc1ccc(-n2c(-c3ccccc3)c(C)n3c4c(=O)n(C)c(=O)n(C)c4nc23)cc1,i,i,.,.,.,.
Fc1cc(NCc2ccccc2)nc(NCc2ccccc2)n1,i,i,-9%,?,1%,-10%
CN(C)C(CNC(=O)c1cccc(S(=O)(=O)N2CC3(C)CC2CC(C)(C)C3)c1)c1ccco1 (configuration not stated),i,i,-1%,1%,0%,3%
COc1ccc(-c2[nH]c(-c3ccccc3)nc2SCC(=O)NCc2ccco2)cc1OC,?,i,0%,3%,1%,-10%
O=C1OCCN1C(=O)[C@H]1[C@H](c2ccc([N+](=O)[O-])cc2)C(c2ccccc2)=NN1c1ccc(Br)cc1,i,i,-11%,-45%,-24%,-16%
Cc1c(Cl)cccc1NC(=O)CCn1cnnn1,i,i,.,.,.,.
